Laboratory results reported in PubChem BioAssay (NCATS).
Inconclusive results are not listed. Active and inactive are the calls of the source. Unless noted, calls follow the shape of the dose curve; as a rule, active = well fitted curve in the direction sought with a large enough effect; inconclusive = small, poorly fitted or top-dose-only effect, or another doubt; inactive = no such curve, though single readings can be large; an effect the other way counts as inactive or inconclusive.

Legend:
[1] = biological target: Luciferin 4-monooxygenase (Photinus pyralis) (UniProt P08659); test: Biochemical firefly luciferase enzyme assay for NPC (AID 624030);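 also: purified P. pyralis luciferase at 10 nM with luciferin and ATP substrate; 0% = DMSO and -100% = full luciferase inhibition by PTC124 control; nearly all actives have a fitted effect of over 70% in size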
Method in brief: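 Counter-screen for direct inhibition of the luciferase enzyme by approved-drug library compounds, run at 10 nM enzyme in 50 mM Tris acetate (final). Luminescence was read within 5 min of enzyme-buffer addition and normalized to PTC124 versus DMSO (0%).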

[2] = qHTS Assay for Identifying Gametocytocidal Compounds (AID 743244);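 also: % is scaled to controls: 0 for no effect and ±100 for the full control effect; actives lower the fluorescent signal which means gametocytes are killed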; settings: P. falciparum 3D7 stage III-V gametocytes, alamarBlue, 72 h; max response: stronger effect = lower value
Method in brief: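 P. falciparum 3D7 stage III–V gametocytes (20,000 cells/well) were exposed to compounds for 72 h at 37 °C, 5% CO2. AlamarBlue was then added for 24 h; decreased resorufin fluorescence (Ex 525/Em 598 nm) indicated loss of viability.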

KB-3-1 = test: Cytotoxic Profiling of Annotated Libraries Using Quantitative High-Throughput Screening (AID 1296008); settings: Five cell lines viability, CellTiter-Glo ATP luminescence, 48-72 h; max response: stronger effect = lower value; also: nearly all actives have a fitted effect of over 60% in size; also: potency is read from the fitted curve at half-maximal effect
Method in brief: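 Compounds were pin-transferred onto cells and incubated 48 or 72 hr at 37 degree Celsius, 95% humidity. CellTiter-Glo was added, plates sat 10 min at room temperature, then ATP-coupled luminescence was imaged as the viability read-out.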

[3] = Drug repurposing screens with cells derived from glioblastoma tumor samples (AID 1345199); settings: GBM patient neurospheres viability, ATP luminescence, 48 h; Potency: tumour line A; series mostly up to 45.9 µM; also: nearly all actives have a fitted effect of over 40% in size; also: potency is read from the fitted curve at half-maximal effect
Method in brief: (§1)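 Primary testing used CD133+ neurospheres from four GBM patients, seven concentrations, 48 h exposure and ATP-based viability; confirmation added three slower-growing patient lines.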

astro = test: as above; settings: viability, ATP luminescence, 48 h; series mostly up to 45.9 µM
Method in brief: as §1

[4] = P-glycoprotein substrates identified in KB-8-5-11 adenocarcinoma cell line, qHTS therapeutic library screen (AID 1346987); also: nearly all actives have a fitted effect of over 65% in size; also: potency is read from the fitted curve at half-maximal effect
Method in brief: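 Luminescence from CellTiter-Glo, read 5 min after addition, quantified survival of KB-8-5-11 (P-gp-overexpressing) cells exposed to compounds for 72 h. AC50 was derived from concentration-response curves.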

[5] = qHTS for Inhibitors of the Functional Ribonucleoprotein Complex (vRNP) of Lassa (LASV) Arenavirus: LASV Primary Screen - GLuc reporter signal (AID 1347082; calls by dose curve; tested in HEK293 reporter line; also: potency is read from the fitted curve at half-maximal effect; nearly all actives have a fitted effect of over 60% in size)
[6] = biological target: Cytochrome P450 2D6 (Homo sapiens) (UniProt P10635); test: Cytochrome P450 family 2 subfamily D member 6 (CYP2D6) small molecule antagonists: luciferase biochemical (cell-free) qHTS assay (AID 1645840; active = well fitted curve in the direction sought with a large enough effect in the repeat runs; an effect the other way counts as inactive or inconclusive; also: potency is read from the fitted curve at half-maximal effect; nearly all actives have a fitted effect of over 55% in size)
Method in brief: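 P450-Glo CYP2D6 system: proluciferin substrate converted by enzyme to luciferin, read by luminescence proportional to activity. Enzyme-substrate mix with compound 10 min at room temperature, then NADPH regeneration 1 h before detection reagent.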

[7] = biological target: Cytochrome P450 2C9 (Homo sapiens) (UniProt P11712); test: Cytochrome P450 family 2 subfamily C member 9 (CYP2C9) small molecule antagonists: luciferase biochemical (cell-free) qHTS assay (AID 1645842; active = well fitted curve in the direction sought with a large enough effect in the repeat runs; an effect the other way counts as inactive or inconclusive; also: potency is read from the fitted curve at half-maximal effect; nearly all actives have a fitted effect of over 55% in size)
Method in brief: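 P450-Glo CYP2C9 system: proluciferin substrate with enzyme in mix containing 0.4% BSA, 10 min at room temperature, then NADPH regeneration solution added and incubated 1 h at 37C. Detection reagent stopped reaction; luminescence read after 20 min as RLU.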

[8] = AP1 Signaling Pathway (AID 357; active = well fitted curve in either direction with a large enough effect, not every such curve was filed as active; also: % is scaled to controls: 0 for no effect and ±100 for the full control effect)
Method in brief: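 ME-180 cells with beta-lactamase reporter under AP-1 response element, stimulated with EC50 EGF; compounds tested in titration series, 5 h at 37 °C. CCF4 substrate added 2.5 h at room temperature; 460/530 nm emission ratio gave %activity and AC50.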

[9] = Stat Signaling Pathway (AID 446; active = well fitted curve in either direction with a large enough effect, not every such curve was filed as active;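 also: ME-180 cervical cancer cells given 40 pM IL-6 alongside compound; SIE-controlled beta-lactamase reporter measured as 460/530 nm FRET emission ratio; % is scaled to controls: 0 for no effect and ±100 for the full control effect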)
Method in brief: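 Compound effects on IL-6-induced STAT reporter activity were measured in ME-180 cells. After overnight culture, cells were co-treated with 40 pM IL-6 for 5 hrs before beta-lactamase substrate loading at room temperature.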

[10] = biological target: Mitogen-activated protein kinase 10 (Mus musculus) (UniProt Q61831); test: JNK3 AlphaScreen Assay (AID 530; active = well fitted curve in either direction with a large enough effect, not every such curve was filed as active;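 also: kinase came from lysate of stimulated human HepG2 cells; signal reports phosphorylation of biotinylated GST-cJun 1-79 at Ser73 with 10 µM ATP; % is scaled to controls: 0 for no effect and ±100 for the full control effect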)
Method in brief: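 Phosphorylation of biotinylated GST-cJun(1-79) at Ser73 is measured by AlphaScreen proximity luminescence. Enzyme is JNK3 in HepG2 lysates activated with interleukin-1beta and tumor necrosis factor alpha; ATP is 10 uM final.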

[11] = biological target: 3',5'-cyclic-AMP phosphodiesterase 4B (Homo sapiens) (UniProt Q07343); test: qHTS Assay for Inhibitors of PDE-IV (AID 607; active = well fitted activation curve with a large enough effect in the main read-out, with a control signal flat, not every such curve was filed as active; also: % of control where 0% means no effect)
Method in brief: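 ACTOne HEK293 cells carry a modified cAMP-gated CNG channel and express endogenous PDE4; plated 1000 cells/well, compounds up to 22.9 uM final. Membrane-potential dye fluorescence (ex 535/em 590) was read; parental cells received 10 uM forskolin + 100 uM RO 20-1724.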

[12] = biological target: Guanine nucleotide-binding protein G(i) subunit alpha-1 (Homo sapiens) (UniProt P63096); test: qHTS Assay for Inhibitors of RGS12 GoLoco Motif Activity (Green Fluorophore) (AID 879);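 also: 0% = labeled peptide with Gαi1 and full inhibition = labeled peptide alone without protein; negative values mean loss of peptide binding seen as reduced polarization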
Method in brief: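 A drop in FITC polarization marked displacement of the FITC-tagged RGS12 GoLoco peptide (10 nM) from Gαi1 (50 nM). Compounds were incubated 10 min at room temperature in Tris pH 7.5 buffer containing 150 mM NaCl, 0.1 mM GDP and 0.05% NP40; unlabeled peptide titration served as control.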

[13] = qHTS Assay for Identification of Small Molecule Antagonists for NFkB Signaling Pathway (AID 895; active = well fitted inhibition curve with a large enough effect in the signal ratio, with a control signal flat, not every such curve was filed as active; the % refers to the signal ratio; also: % is scaled to controls: 0 for no effect and ±100 for the full control effect)
Method in brief: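 NFkB-bla ME-180 cervical carcinoma cells with beta-lactamase reporter under NFkB response element; compounds added, then TNF alpha at 10 pM final (EC50), 5 h at 37 C. LiveBLAzer substrate 2 h, room temperature; emission 460/530 nm at 405 nm excitation.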

[14] = qHTS Assay for Identification of Small Molecule Agonists for Thrombopoietin (TPO) Signaling Pathway (AID 917); also: % is scaled to controls: 0 for no effect and ±100 for the full control effect
Method in brief: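 First, Ba/F3 cells with human TPO receptor were held overnight without IL-3. Next, compounds and TPO (26 pM final) were added. After 24 hrs at 37 C, luciferase detection reagent was added and luminescence measured following 10 min at room temperature.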

[15] = biological target: Pyruvate kinase (Leishmania mexicana) (UniProt Q27686); test: qHTS Validation Assay for Inhibitors of Leishmania Mexicana Pyruvate Kinase (AID 945);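 also: 0% = DMSO only neutral control wells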
Method in brief: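 Luminescent ATP detection (PKLight) after a 1 h room-temperature reaction of 0.2 nM LmPYK E451W mutant with 0.5 mM PEP and 0.1 mM ADP at pH 7.2. Activity is normalized to DMSO-only control wells.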

[16] = biological target: Pyruvate kinase PKM (Homo sapiens) (UniProt P14618); test: qHTS Assay for Activators of Human Muscle Pyruvate Kinase (AID 954; active = well fitted curve in the direction sought with a large enough effect, not every such curve was filed as active;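 also: 0% = uninhibited enzyme and -100% = no enzyme or full thiadiazolimine inhibition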)
Method in brief: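 A coupled luminescent readout tracked ATP made from ADP by purified PKM2. Final conditions included 0.1 nM enzyme, PEP and ADP at 0.5 and 0.1 mM, pH 7.2 imidazole buffer with BSA, and a one-hour room-temperature reaction.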

[17] = biological target: Alpha-galactosidase (Coffea arabica) (UniProt Q42656); test: Counterscreen for Glucocerebrosidase Inhibitors: qHTS Assay for Coffee Bean alpha-Galactosidase at pH 4.5 (AID 957);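 also: plate controls were enzyme alone for no effect and no enzyme for full effect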
Method in brief: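 Enzyme is added first (2 nM final), then compounds titrated from 0.7 nM to 77 uM, then 80 uM 4-methylumbelliferyl alpha-D-galactopyranoside; after 20 min at room temperature a pH 10 NaOH/glycine stop precedes fluorescence reading at 365/440 nm.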

[18] = biological target: alpha-glucosidase (Oryza sativa, rice) (UniProt Q653V4); test: Counterscreen for Glucocerebrosidase Inhibitors: qHTS Assay for Rice alpha-Glucosidase at pH 5.0 (AID 997);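 also: 0% = full activity with enzyme and -100% = basal without enzyme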
Method in brief: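 Endpoint fluorogenic assay at pH 5.0: compounds (0.7 nM to 77 uM) titrated against 4 nM rice enzyme and 400 uM 4-MU-alpha-glucoside for 20 min at room temperature; NaOH/glycine stop, read ex 365/em 440 nm, Hill-fitted AC50.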

[19] = biological target: Alpha-galactosidase (Coffea arabica) (UniProt Q42656); test: Counterscreen for Glucocerebrosidase Inhibitors: qHTS Assay for Coffee Bean alpha-Galactosidase at pH 5.9 (AID 998);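 also: plate controls were uninhibited enzyme for no effect and no-enzyme basal signal for full effect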
Method in brief: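 In 50 mM citric acid pH 5.9 with 0.005% Tween-20, coffee bean enzyme hydrolyses 80 uM 4-MU alpha-D-galactopyranoside over 20 min at RT. Activity is normalized to controls; AC50 comes from Hill-modelled concentration-response data.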

Furin (Homo sapiens) = Furin (Homo sapiens) (UniProt P09958); test: Furin counterscreen qHTS for Zika virus inhibitors (AID 1347149);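 also: purified recombinant full-length human furin enzyme at 5 nM; fluorescence gain from furin cutting a BOC-RVRR-AMC peptide substrate over 15 min; top concentration of the series differs between compounds; plate controls were no-inhibitor control for no effect and no-enzyme control for full effect; nearly all actives have a fitted effect of over 70% in size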
Method in brief: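 Counterscreen measures cleavage of 2 microM BOC-RVRR-AMC, below its ~15 microM Km, by 5 nM full-length human furin at pH 7.0 after a 15-min compound preincubation. Inhibition derives from the 15-min fluorescence increase at 37C.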

[20] = Vero cells viability qHTS for Zika virus inhibitors (AID 1347167); also: % is scaled to controls: 0 for no effect and ±100 for the full control effect
Method in brief: (§2)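 To flag cytotoxic protease inhibitors, viability is measured by ATP-dependent luminescence (CellTiter Glo) after cells attached overnight receive compound for 24 to 48 hours in DMEM with 4% FBS.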

[21] = HepG2 cells viability qHTS for Zika virus inhibitors (AID 1347168); also: % is scaled to controls: 0 for no effect and ±100 for the full control effect
Method in brief: as §2

[22] = Tertiary RLuc qRT-PCR qHTS assay for Zika virus inhibitors (AID 1347169); also: top concentration of the series differs between compounds; % is scaled to controls: 0 for no effect and ±100 for the full control effect; nearly all actives have a fitted effect of over 55% in size
Method in brief: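 Vero cells (1,000 per well) plated overnight at 37 degrees C, treated with compound in DMSO, then infected with recombinant ZIKV-RLuc (Cambodian) at MOI 1-2 for 48-72 hrs. Live-cell Renilla luciferase substrate added; luminescence read after 1-1.5 hrs.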

[23] = Primary qHTS for Huh7 cytotoxicity: counterscreen for inhibitors of MERS-S pseudotyped particle cell entry (AID 1479147; calls by dose curve); settings: outcome: dose series up to 57.1 µM unless noted
[24] = Primary qHTS for Vero E6 cytotoxicity: counterscreen for inhibitors of SARS-S pseudo-typed particle cell entry (AID 1479150; calls by dose curve); settings: outcome: dose series up to 57.1 µM unless noted
[25] = Cytotoxicity counterscreen for inhibitors of SARS-CoV-2 cell entry (AID 1645845; calls by dose curve; also: nearly all actives have a fitted effect of over 50% in size)
Method in brief: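 After a 15 min room-temperature ATPLite 1step step, luminescence reflected ATP remaining in HEK293-ACE2 cells exposed to compound for 1 h plus 48 h at 37 C, with percent activity set by cell and no-cell controls.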

[26] = biological target: Glutathione peroxidase 1 (Homo sapiens) (UniProt P07203); test: Primary qHTS Assay for Inhibitors of Recombinant Selenoprotein Glutathione Peroxidase 1 (GPX1) (AID 1845191); also: % is scaled to controls: 0 for no effect and ±100 for the full control effect; nearly all actives have a fitted effect of over 65% in size
Method in brief: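 GPX1 10 nM, GR 100 nM, GSH 1 mM, NADPH 0.5 mM, CHP 0.5 mM (final). 30-min cpd preincubation, RT. Ex340/Em450 read t=0, t=15 min.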

[27] = biological target: Phospholipid hydroperoxide glutathione peroxidase GPX4 (Homo sapiens) (UniProt P36969); test: Primary qHTS Assay for Inhibitors of Recombinant Selenoprotein Glutathione Peroxidase 4 (GPX4) (AID 1845192); also: nearly all actives have a fitted effect of over 65% in size
Method in brief: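 qHTS, GR-coupled: GPX4 200 nM + cpd 30 min RT → GSH 1 mM, NADPH 0.5 mM, GR 100 nM → CHP 0.5 mM start; fluor 340/450 at t0 and t15 min; no-enzyme wells as control.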

Luciferin 4-monooxygenase (Photinus pyralis), sequence (P08659 whole entry, looked up): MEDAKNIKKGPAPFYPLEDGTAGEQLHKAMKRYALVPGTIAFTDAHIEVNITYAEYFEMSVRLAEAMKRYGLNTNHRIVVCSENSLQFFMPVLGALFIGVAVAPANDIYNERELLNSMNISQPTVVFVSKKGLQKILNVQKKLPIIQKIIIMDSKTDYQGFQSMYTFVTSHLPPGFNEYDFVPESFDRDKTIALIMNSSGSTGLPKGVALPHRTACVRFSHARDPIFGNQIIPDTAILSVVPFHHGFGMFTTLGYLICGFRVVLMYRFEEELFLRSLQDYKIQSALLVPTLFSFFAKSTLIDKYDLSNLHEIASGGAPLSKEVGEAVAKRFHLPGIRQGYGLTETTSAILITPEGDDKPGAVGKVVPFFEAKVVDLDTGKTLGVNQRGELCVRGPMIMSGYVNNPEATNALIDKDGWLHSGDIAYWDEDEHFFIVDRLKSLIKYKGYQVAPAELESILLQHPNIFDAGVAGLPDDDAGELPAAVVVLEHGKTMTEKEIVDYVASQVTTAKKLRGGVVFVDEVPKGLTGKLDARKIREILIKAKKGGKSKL
Furin (Homo sapiens), sequence (P09958 whole entry, looked up): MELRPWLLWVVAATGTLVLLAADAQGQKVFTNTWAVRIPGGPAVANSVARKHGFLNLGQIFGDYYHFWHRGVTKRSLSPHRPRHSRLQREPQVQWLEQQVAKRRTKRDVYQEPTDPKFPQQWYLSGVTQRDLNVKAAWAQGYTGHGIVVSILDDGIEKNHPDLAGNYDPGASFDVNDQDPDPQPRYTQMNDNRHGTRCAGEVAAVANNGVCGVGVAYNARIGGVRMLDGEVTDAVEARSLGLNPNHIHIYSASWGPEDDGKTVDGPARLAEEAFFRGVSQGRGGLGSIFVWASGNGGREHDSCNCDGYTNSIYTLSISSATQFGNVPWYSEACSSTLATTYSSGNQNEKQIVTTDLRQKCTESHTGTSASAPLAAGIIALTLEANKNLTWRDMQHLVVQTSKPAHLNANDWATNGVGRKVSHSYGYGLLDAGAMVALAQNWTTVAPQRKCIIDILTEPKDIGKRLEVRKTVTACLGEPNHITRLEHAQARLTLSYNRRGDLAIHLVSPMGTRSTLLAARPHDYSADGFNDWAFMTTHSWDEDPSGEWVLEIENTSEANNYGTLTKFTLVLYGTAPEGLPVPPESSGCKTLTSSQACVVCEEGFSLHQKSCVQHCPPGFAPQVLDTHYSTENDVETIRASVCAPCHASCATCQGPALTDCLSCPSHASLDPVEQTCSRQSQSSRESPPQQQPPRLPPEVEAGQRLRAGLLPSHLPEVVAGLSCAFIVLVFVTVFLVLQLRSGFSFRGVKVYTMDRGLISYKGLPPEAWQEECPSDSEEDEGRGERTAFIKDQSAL
Alpha-galactosidase (Coffea arabica), sequence (Q42656 whole entry, looked up): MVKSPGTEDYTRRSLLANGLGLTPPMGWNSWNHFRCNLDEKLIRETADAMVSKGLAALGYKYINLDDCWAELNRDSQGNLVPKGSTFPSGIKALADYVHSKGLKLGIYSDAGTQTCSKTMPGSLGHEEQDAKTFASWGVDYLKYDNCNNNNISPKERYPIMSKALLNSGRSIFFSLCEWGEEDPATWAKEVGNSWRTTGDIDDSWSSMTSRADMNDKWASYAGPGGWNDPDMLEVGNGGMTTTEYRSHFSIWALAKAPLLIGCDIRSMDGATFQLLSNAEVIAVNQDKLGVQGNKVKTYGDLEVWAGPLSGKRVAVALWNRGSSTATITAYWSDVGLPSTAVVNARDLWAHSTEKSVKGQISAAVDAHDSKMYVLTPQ
3',5'-cyclic-AMP phosphodiesterase 4B (Homo sapiens), sequence (Q07343 whole entry, looked up): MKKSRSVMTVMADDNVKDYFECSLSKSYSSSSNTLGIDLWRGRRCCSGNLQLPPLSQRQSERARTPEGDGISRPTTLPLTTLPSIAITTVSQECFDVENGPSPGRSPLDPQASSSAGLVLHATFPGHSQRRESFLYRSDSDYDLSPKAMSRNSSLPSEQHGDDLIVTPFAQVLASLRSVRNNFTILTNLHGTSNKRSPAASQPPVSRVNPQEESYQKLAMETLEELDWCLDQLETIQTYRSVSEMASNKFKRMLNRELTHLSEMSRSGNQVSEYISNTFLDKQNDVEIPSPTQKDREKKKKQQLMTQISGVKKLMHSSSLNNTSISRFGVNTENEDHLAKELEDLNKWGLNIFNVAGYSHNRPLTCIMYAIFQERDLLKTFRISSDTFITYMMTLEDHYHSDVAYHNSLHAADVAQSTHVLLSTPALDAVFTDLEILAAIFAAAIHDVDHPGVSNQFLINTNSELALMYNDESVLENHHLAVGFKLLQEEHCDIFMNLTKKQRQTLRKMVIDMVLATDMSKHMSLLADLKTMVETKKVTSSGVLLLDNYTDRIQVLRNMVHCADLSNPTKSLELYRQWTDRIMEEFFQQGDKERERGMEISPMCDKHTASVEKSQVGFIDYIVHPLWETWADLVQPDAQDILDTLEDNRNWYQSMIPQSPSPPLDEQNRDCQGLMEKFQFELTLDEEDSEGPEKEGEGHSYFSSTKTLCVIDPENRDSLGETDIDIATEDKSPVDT
Cytochrome P450 2D6 (Homo sapiens), sequence (P10635 whole entry, looked up): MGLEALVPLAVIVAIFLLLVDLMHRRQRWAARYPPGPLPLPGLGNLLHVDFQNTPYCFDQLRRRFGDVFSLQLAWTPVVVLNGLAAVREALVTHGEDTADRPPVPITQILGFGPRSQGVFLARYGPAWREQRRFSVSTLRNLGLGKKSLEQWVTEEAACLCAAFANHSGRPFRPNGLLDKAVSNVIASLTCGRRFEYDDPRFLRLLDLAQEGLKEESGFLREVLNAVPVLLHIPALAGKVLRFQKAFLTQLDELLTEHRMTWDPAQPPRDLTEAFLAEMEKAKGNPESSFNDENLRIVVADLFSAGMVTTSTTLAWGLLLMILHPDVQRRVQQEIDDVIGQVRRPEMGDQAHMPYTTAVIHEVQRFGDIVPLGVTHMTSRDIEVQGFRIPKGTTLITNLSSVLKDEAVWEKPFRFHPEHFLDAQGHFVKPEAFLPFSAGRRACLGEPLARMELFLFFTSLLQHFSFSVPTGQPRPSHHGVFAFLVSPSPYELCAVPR
Pyruvate kinase PKM (Homo sapiens), sequence (P14618 whole entry, looked up): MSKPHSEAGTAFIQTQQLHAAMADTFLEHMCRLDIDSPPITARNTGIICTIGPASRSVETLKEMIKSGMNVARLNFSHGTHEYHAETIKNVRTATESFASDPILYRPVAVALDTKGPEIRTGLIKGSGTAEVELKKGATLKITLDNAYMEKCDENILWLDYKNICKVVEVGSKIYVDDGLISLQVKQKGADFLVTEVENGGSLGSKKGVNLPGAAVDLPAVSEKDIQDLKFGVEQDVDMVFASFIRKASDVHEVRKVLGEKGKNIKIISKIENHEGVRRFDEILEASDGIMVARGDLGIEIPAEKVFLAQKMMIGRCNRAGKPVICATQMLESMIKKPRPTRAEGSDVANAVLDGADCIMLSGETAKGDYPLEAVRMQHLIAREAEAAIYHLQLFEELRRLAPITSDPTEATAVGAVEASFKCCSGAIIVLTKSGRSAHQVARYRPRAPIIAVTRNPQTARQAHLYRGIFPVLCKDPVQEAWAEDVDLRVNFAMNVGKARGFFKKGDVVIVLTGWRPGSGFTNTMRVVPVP
Phospholipid hydroperoxide glutathione peroxidase GPX4 (Homo sapiens), sequence (P36969 whole entry, looked up): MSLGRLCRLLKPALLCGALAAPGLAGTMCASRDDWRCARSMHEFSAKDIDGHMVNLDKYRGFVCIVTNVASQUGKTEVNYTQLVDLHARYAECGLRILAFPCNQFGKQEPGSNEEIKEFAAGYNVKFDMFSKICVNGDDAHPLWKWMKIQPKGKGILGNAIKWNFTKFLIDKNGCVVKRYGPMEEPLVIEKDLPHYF
Guanine nucleotide-binding protein G(i) subunit alpha-1 (Homo sapiens), sequence (P63096 whole entry, looked up): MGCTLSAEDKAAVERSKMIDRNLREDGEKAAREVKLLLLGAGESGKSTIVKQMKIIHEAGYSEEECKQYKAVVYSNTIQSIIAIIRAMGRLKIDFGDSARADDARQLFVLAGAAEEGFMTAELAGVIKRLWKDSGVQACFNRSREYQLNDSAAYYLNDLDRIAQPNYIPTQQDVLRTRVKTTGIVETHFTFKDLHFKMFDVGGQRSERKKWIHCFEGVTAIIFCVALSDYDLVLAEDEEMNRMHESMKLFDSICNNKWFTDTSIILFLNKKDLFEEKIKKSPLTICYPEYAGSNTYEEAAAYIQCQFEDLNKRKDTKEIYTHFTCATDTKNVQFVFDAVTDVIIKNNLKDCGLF
Cytochrome P450 2C9 (Homo sapiens), sequence (P11712 whole entry, looked up): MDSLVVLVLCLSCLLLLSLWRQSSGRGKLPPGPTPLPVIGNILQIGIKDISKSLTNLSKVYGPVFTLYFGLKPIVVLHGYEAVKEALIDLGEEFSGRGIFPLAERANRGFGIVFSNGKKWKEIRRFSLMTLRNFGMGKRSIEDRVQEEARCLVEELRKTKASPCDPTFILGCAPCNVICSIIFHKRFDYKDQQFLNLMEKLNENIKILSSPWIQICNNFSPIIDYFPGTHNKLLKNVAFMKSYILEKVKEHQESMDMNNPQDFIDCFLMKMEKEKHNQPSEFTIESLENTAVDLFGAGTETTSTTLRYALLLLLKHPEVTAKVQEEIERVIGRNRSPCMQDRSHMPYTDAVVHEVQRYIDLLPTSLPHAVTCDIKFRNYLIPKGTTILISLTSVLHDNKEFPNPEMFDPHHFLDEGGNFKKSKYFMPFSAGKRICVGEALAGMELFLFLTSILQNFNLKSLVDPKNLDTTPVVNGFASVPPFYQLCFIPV
Glutathione peroxidase 1 (Homo sapiens), sequence (P07203 whole entry, looked up): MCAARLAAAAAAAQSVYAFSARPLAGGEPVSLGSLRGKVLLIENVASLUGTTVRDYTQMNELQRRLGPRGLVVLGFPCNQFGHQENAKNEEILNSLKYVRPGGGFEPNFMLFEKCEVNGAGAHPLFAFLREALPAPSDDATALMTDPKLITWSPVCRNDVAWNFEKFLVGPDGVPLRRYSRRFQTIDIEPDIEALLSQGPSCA

C/C=C(\CC)C(=O)NC(N)=O
inactive: Potency [1] | max response [2] -0.86% | max response (KB-3-1) -1.21% | Potency [3] | Potency (astro)

CC(=O)O[C@H]1C[C@H](O[C@H]2[C@@H](O)C[C@H](O[C@H]3[C@@H](O)C[C@H](OC4CC[C@@]5(C)C(CC[C@@H]6[C@@H]5CC[C@]5(C)[C@@H](C7=CC(=O)OC7)[C@@H](O)C[C@]65O)C4)O[C@@H]3C)O[C@@H]2C)O[C@H](C)[C@H]1O[C@@H]1O[C@H](CO)[C@@H](O)[C@H](O)[C@H]1O (some centres undefined)
active: Potency [4] 1.3 µM | Potency [5] 0.794 µM | Potency (KB-3-1) 1.3 µM | Potency (astro) 0.708 µM
inactive: max response [2] 7.87%

CCOP(=S)(OCC)SCSc1ccc(Cl)cc1
inactive: Potency [1] | max response [2] -1.21% | Potency [4] | max response (KB-3-1) -9.26% | Potency [3] | Potency (astro)
active: Potency [6] 9.52 µM | Potency [7] 0.213 µM

CNC(C)Cc1ccccc1 (centres undefined)
inactive: Potency [1] | max response [2] 7.96% | Potency [4] | max response (KB-3-1) -8.49% | Potency [3] | Potency (astro)

COc1ccc(OC)c(C[C@H](C)N)c1
inactive: Potency [1] | max response [2] -1.24% | Potency [4] | max response (KB-3-1) 4.2% | Potency [3] | Potency (astro)

CN1CC[C@@]23CCCC[C@@H]2[C@@H]1Cc1ccc(O)cc13
inactive: outcome [8] | outcome [9] | outcome [10] | Potency [11] | outcome [12] | Potency [13] | outcome [14] | outcome [15] | outcome [16] | outcome [17] | outcome [18] | outcome [19] | Potency [1] | max response [2] 4.44% | Potency [4] | Potency (Furin (Homo sapiens)) | Potency [20] | Potency [21] | Potency [22] | max response (KB-3-1) -20.8% | Potency (astro)

CN[C@]1(c2ccccc2Cl)CCCCC1=O
inactive: max response [2] 1.48% | Potency [4] | max response (KB-3-1) -15.2% | Potency [3] | Potency (astro)

O=C1CN=C(c2ccccc2)c2cc(Cl)ccc2N1
inactive: Potency [1] | max response [2] 38.4% | Potency [4] | max response (KB-3-1) -13.7% | Potency [3] | Potency (astro)

Oc1ccc2c3c1O[C@H]1[C@@H](O)C=C[C@H]4[C@H](C2)NCC[C@@]341
inactive: max response [2] 8.16% | Potency [4] | max response (KB-3-1) -12.5% | Potency [3] | Potency (astro)

Cc1ccc2c(c1)[C@]13CCCC[C@@H]1[C@H](C2)N(C)CC3
inactive: max response [2] -5.26% | Potency [4] | Potency (Furin (Homo sapiens)) | Potency [20] | Potency [21] | outcome [23] | outcome [24] | Potency [25] | Potency [26] | Potency [27] | max response (KB-3-1) -5.13% | Potency (astro)
